Laboratory results as given in PubChem BioAssay AID1159580 (chemical genetic matrix, 2015).
Out of some 5,500 compounds screened, about 2,000 (36%) were called active. Not shown: some 18% with an inconclusive outcome. Cut-off read from the data, not from the text of the source: active = normalized growth mostly below about 0.91 (no sharp cut-off); inconclusive = no clear call, values can overlap the other calls; inactive = mostly above about 0.92. The list shows a part of the results.

Assay: chemical genetic growth profiling, strain panel (AID 1159580);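 note: tested at 20 µM; growth read once vehicle control cultures reached saturation at 30 °C; 1 = growth at the plate median or of vehicle wells; lower values mean less growth of the strain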
Conditions: S. cerevisiae deletion strains, growth OD
[1] = locus YAL013W, strain DEP1, hits give low values
[2] = locus YDL101C, strain DUN1, hits give low values
[3] = locus YDR150W, strain NUM1, hits give low values
[4] = locus YEL061C, strain CIN8, hits give low values
[5] = locus YGR078C, strain PAC10, hits give low values
[6] = locus YHR030C, strain SLT2, hits give low values
[7] = locus YHR087W, strain rtc3, hits give low values
[8] = locus YJR043C, strain POL32, hits give low values
[9] = locus YJR075W, strain HOC1, hits give low values
[10] = locus YLR039C, strain RIC1, hits give low values
[11] = locus YLR058C, strain SHM2 (second series), hits give low values
[12] = locus YLR085C, strain ARP6, hits give low values
[13] = locus YLR262C, strain YPT6, hits give low values
[14] = locus YML094W, strain GIM5, hits give low values
[15] = locus YMR219W, strain ESC1, hits give low values
[16] = locus YMR263W, strain SAP30, hits give low values
[17] = locus YMR307W, strain GAS1, hits give low values
[18] = locus YNL153C, strain GIM3, hits give low values
[19] = locus YNL298W, strain CLA4 (second series), hits give low values
[20] = locus YNL322C, strain KRE1, hits give low values
[21] = locus YNR030W, strain Alg12, hits give low values
[22] = locus YPL055C, strain LGE1, hits give low values
[23] = locus YPL241C, strain CIN2, hits give low values
[24] = locus YPR135W, strain CTF4, hits give low values

Measured: normalized growth

O=C(O)c1oc(C(=O)O)c(OCc2ccccc2)c1OCc1ccccc1
inactive: [1] 1.01 | locus YBR229C, strain ROT2, hits give low values 1.02 | locus YCL061C, strain MRC1, hits give low values 0.984 | [2] 0.973 | locus YDL134C, strain PPH21, hits give low values 0.998 | [3] 0.973 | [4] 1.01 | [5] 0.976 | [6] 0.963 | [7] 1.03 | [8] 0.965 | [9] 0.988 | [10] 0.993 | [11] 1.02 | [12] 1.01 | [13] 0.981 | [14] 1.03 | [15] 0.997 | [16] 0.997 | [17] 1.03 | [18] 0.988 | [19] 0.986 | [20] 0.963 | [21] 0.998 | [22] 1.07 | [23] 1.01 | [24] 1

OCC(O)Cn1c2ccccc2c2ccccc21 (stereo unspecified)
inactive: [1] 1.01 | [2] 1.04 | [3] 1.03 | [4] 0.986 | [5] 1.02 | locus YGR229C, strain SMI1, hits give low values 0.994 | [6] 1.07 | [7] 0.953 | locus YJL187C, strain SWE1, hits give low values 1 | [8] 0.987 | [9] 1.01 | [10] 0.982 | [11] 0.988 | [12] 0.97 | [13] 0.959 | [14] 0.975 | [15] 0.986 | [16] 1.01 | [18] 1.02 | [19] 0.984 | [20] 0.999 | [21] 0.977 | locus YOL006C, strain TOP1, hits give low values 1 | [22] 0.932 | [23] 0.985 | [24] 1.02

OC(COCc1ccccc1)Cn1c2ccccc2c2ccccc21 (stereo unspecified)
active: [6] 0.632 | locus YLR113W, strain HOG1, hits give low values 0.769 | locus YPL256C, strain CLN2, hits give low values 0.792
inactive: locus YAR019C, strain CDC15, hits give low values 0.951 | locus YBL105C, strain PKC1, hits give low values 0.95 | locus YBR135W, strain CKS1, hits give low values 0.951 | locus YBR136W, strain MEC1, hits give low values 0.952 | locus YBR160W, strain CDC28, hits give low values 0.955 | locus YDL017W, strain CDC7, hits give low values 0.953 | locus YDL028C, strain MPS1, hits give low values 0.951 | [2] 0.98 | locus YDL108W, strain KIN28, hits give low values 0.952 | locus YDL132W, strain cdc53, hits give low values 0.952 | locus YDL214C, strain PRR2, hits give low values 0.903 | locus YDR052C, strain DBF4, hits give low values 0.965 | locus YDR054C, strain cdc34, hits give low values 0.939 | locus YDR226W, strain ADK1, hits give low values 0.965 | locus YDR477W, strain SNF1, hits give low values 0.888 | locus YER123W, strain YCK3, hits give low values 0.888 | locus YER133W, strain GLC7, hits give low values 0.876 | locus YFL009W, strain cdc4, hits give low values 0.964 | locus YFL029C, strain CAK1, hits give low values 0.947 | locus YFR003C, strain YPI1, hits give low values 0.947 | locus YFR019W, strain FAB1, hits give low values 0.954 | locus YFR028C, strain CDC14, hits give low values 0.96 | locus YGR040W, strain KSS1, hits give low values 0.888 | locus YGR052W, strain FMP48, hits give low values 0.874 | locus YGR092W, strain DBF2, hits give low values 0.838 | locus YHR079C, strain IRE1, hits give low values 0.729 | locus YHR082C, strain KSP1, hits give low values 0.91 | locus YHR205W, strain SCH9, hits give low values 0.936 | locus YIL147C, strain SLN1, hits give low values 0.953 | locus YJL095W, strain BCK1, hits give low values 0.866 | locus YJL128C, strain PBS2, hits give low values 0.917 | locus YJL157C, strain FAR1, hits give low values 0.882 | locus YJR016C, strain ILV3, hits give low values 0.953 | locus YJR066W, strain TOR1 (second series), hits give low values 0.917 | locus YJR066W, strain TOR1, hits give low values 0.886 | locus YKL048C, strain ELM1, hits give low values 0.973 | locus YKL067W, strain YNK1, hits give low values 0.905 | locus YKL101W, strain HSL1, hits give low values 0.891 | locus YKL193C, strain SDS22, hits give low values 0.953 | locus YKL203C, strain TOR2, hits give low values 0.877 | locus YLR133W, strain CKI1, hits give low values 0.893 | locus YLR403W, strain SFP1, hits give low values 0.907 | locus YML070W, strain DAK1, hits give low values 0.876 | locus YMR001C, strain CDC5, hits give low values 0.944 | locus YMR205C, strain PFK2 (second series), hits give low values 0.939 | locus YMR277W, strain FCP1, hits give low values 0.955 | locus YNL006W, strain LST8, hits give low values 0.946 | locus YNL020C, strain ARK1, hits give low values 0.881 | locus YNL161W, strain CBK1, hits give low values 0.947 | locus YNL183C, strain NPR1, hits give low values 0.885 | locus YNL207W, strain RIO2, hits give low values 0.946 | locus YNL222W, strain SSU72, hits give low values 0.958 | locus YNL307C, strain MCK1 (second series), hits give low values 0.885 | locus YOL078W, strain AVO1, hits give low values 0.959 | locus YOL136C, strain PFK27, hits give low values 0.898 | locus YOR061W, strain CKA2, hits give low values 0.924 | locus YOR119C, strain RIO1, hits give low values 0.933 | locus YOR231W, strain MKK1, hits give low values 0.837 | locus YOR329C, strain SCD5, hits give low values 0.952 | locus YPL031C, strain PHO85, hits give low values 0.845 | locus YPL204W, strain HRR25, hits give low values 0.791 | locus YPL209C, strain IPL1, hits give low values 0.955 | locus YPR025C, strain CCL1, hits give low values 0.953 | locus YPR106W, strain ISR1, hits give low values 0.95 | locus YPR111W, strain DBF20, hits give low values 0.933 | strain NNK1, hits give low values 0.932 | strain TSCII, hits give low values 0.945

CCCN(CC1CC1)c1nc(C)nc(Nc2c(Cl)cc(Cl)cc2Cl)c1Cl
inactive: [1] 1.02 | locus YAL040C, strain CLN3, hits give low values 1.06 | locus YCL061C, strain MRC1 (second series), hits give low values 1 | [3] 1.01 | locus YDR363W, strain ESC2, hits give low values 0.999 | locus YER002W, strain NOP16, hits give low values 1.05 | [9] 1.01 | [16] 1.01 | [17] 1 | [18] 1.06 | locus YNL224C, strain SQS1, hits give low values 1.05
active: locus YNL197C, strain WHI3, hits give low values 1.13 [resistant] | locus YOR083W, strain WHI5 (second series), hits give low values 1.18 [resistant]
